Measured values: ChEMBL document CHEMBL2218924, “A broad activity screen in support of a chemogenomic map for kinase signalling research and drug discovery” (Biochem J, 2013)

How the values were obtained:
[1] = target: Death-associated protein kinase 1 (Homo sapiens) (UniProt P53355); conditions: at 10 µM
[2] = target: Death-associated protein kinase 2 (Homo sapiens) (UniProt Q9UIK4); conditions: at 1 µM
[3] = target: Death-associated protein kinase 2 (Homo sapiens) (UniProt Q9UIK4); conditions: at 10 µM
[4] = target: T1, Serine/threonine-protein kinase DCLK2 (Homo sapiens) (UniProt Q8N568); conditions: at 1 µM
T1 sequence (whole entry): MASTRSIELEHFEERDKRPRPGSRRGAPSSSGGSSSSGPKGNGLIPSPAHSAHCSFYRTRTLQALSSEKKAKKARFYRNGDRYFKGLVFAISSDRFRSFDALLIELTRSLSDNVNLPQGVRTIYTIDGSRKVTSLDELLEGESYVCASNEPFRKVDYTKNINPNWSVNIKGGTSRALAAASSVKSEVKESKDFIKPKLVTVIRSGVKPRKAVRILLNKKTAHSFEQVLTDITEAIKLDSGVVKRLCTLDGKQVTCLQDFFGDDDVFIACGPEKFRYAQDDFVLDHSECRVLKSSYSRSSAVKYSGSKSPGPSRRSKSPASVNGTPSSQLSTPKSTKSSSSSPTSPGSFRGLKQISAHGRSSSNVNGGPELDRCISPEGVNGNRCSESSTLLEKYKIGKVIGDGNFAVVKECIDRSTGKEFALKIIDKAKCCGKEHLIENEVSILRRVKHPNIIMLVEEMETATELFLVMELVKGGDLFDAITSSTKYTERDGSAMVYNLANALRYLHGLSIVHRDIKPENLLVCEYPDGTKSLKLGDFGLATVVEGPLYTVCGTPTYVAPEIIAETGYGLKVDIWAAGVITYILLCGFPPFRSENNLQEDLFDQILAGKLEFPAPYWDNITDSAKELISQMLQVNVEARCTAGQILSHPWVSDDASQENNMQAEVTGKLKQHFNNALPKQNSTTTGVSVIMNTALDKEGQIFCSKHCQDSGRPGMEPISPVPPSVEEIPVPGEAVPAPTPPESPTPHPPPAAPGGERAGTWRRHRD

[5] = target: T1, Serine/threonine-protein kinase DCLK2 (Homo sapiens); conditions: at 10 µM
[6] = target: T2, Discoidin domain-containing receptor 2 (Homo sapiens) (UniProt Q16832); conditions: at 1 µM
T2 sequence (whole entry): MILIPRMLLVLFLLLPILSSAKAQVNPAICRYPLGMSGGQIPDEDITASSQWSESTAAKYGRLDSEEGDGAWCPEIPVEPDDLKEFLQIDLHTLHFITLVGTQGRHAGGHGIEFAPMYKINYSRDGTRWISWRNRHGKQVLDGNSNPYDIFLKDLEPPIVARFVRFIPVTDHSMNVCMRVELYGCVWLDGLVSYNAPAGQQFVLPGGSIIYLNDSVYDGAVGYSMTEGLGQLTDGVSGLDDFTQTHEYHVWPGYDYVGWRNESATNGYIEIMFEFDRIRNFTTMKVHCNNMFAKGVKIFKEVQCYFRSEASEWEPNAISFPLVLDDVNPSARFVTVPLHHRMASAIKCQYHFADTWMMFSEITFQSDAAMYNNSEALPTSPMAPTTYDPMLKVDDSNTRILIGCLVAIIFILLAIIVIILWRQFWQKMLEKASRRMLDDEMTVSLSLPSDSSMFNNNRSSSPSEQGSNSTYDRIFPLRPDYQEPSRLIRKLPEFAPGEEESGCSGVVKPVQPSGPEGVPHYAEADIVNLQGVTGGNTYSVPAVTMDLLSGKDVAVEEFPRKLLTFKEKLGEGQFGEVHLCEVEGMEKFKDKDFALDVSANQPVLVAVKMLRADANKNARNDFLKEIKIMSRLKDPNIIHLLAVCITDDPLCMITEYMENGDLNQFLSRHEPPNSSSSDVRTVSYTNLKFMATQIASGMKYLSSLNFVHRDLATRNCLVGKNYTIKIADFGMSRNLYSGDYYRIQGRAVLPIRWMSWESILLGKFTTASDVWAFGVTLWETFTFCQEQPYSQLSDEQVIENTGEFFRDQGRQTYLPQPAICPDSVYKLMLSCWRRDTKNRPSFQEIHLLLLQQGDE

[7] = target: T2, Discoidin domain-containing receptor 2 (Homo sapiens); conditions: at 10 µM
[8] = target: T3, Myotonin-protein kinase (Homo sapiens) (UniProt Q09013); conditions: at 1 µM
T3 sequence (whole entry): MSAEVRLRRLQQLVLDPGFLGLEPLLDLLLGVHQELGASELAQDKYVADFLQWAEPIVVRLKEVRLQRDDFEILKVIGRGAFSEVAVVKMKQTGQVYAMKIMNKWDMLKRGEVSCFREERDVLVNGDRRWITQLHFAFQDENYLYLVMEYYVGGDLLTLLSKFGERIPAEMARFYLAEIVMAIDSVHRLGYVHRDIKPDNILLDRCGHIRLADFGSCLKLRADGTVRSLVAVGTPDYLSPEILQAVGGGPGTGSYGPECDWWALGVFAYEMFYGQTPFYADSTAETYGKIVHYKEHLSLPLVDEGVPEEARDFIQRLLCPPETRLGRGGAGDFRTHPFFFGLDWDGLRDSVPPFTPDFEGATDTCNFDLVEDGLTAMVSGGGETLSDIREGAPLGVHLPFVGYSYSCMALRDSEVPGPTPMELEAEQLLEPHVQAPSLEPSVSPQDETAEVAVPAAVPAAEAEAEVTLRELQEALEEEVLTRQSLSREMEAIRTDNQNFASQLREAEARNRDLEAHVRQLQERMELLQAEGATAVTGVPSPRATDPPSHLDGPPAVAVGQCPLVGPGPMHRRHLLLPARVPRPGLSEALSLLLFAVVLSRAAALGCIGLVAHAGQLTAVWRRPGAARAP

[9] = target: T3, Myotonin-protein kinase (Homo sapiens); conditions: at 10 µM
[10] = target: T4, Serine/threonine-protein kinase 17A (Homo sapiens) (UniProt Q9UEE5); conditions: at 1 µM
T4 sequence (whole entry): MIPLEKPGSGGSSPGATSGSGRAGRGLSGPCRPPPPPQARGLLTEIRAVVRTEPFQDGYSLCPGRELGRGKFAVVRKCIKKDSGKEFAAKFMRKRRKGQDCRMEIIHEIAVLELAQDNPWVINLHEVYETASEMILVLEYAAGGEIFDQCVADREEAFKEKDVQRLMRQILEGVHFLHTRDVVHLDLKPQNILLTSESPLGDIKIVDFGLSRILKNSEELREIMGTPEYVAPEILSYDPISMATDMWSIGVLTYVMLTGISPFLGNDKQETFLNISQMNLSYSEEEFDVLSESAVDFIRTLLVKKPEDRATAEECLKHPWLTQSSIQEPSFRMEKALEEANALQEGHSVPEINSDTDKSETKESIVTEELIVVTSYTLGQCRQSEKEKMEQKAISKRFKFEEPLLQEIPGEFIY

[11] = target: T4, Serine/threonine-protein kinase 17A (Homo sapiens); conditions: at 10 µM
[12] = target: T5, Dual specificity tyrosine-phosphorylation-regulated kinase 2 (Homo sapiens) (UniProt Q92630); conditions: at 1 µM
T5 sequence (whole entry): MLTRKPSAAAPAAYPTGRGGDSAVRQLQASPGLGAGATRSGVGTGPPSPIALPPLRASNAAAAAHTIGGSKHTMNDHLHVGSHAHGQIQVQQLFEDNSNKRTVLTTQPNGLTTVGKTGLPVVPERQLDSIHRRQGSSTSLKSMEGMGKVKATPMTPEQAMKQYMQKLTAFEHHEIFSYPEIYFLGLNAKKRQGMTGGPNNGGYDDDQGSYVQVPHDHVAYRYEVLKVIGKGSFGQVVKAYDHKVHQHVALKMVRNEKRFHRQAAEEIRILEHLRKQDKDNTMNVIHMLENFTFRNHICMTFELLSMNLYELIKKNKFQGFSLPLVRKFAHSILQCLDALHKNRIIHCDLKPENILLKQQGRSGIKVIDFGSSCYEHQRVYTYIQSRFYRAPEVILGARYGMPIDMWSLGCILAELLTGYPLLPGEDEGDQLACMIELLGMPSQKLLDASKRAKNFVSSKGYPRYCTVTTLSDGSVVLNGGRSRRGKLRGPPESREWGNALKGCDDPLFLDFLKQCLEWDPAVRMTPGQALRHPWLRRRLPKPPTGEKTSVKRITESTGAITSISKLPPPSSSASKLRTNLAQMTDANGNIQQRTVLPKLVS

[13] = target: T5, Dual specificity tyrosine-phosphorylation-regulated kinase 2 (Homo sapiens); conditions: at 10 µM
[14] = target: T6, Ephrin type-A receptor 1 (Homo sapiens) (UniProt P21709); conditions: at 1 µM
T6 sequence (whole entry): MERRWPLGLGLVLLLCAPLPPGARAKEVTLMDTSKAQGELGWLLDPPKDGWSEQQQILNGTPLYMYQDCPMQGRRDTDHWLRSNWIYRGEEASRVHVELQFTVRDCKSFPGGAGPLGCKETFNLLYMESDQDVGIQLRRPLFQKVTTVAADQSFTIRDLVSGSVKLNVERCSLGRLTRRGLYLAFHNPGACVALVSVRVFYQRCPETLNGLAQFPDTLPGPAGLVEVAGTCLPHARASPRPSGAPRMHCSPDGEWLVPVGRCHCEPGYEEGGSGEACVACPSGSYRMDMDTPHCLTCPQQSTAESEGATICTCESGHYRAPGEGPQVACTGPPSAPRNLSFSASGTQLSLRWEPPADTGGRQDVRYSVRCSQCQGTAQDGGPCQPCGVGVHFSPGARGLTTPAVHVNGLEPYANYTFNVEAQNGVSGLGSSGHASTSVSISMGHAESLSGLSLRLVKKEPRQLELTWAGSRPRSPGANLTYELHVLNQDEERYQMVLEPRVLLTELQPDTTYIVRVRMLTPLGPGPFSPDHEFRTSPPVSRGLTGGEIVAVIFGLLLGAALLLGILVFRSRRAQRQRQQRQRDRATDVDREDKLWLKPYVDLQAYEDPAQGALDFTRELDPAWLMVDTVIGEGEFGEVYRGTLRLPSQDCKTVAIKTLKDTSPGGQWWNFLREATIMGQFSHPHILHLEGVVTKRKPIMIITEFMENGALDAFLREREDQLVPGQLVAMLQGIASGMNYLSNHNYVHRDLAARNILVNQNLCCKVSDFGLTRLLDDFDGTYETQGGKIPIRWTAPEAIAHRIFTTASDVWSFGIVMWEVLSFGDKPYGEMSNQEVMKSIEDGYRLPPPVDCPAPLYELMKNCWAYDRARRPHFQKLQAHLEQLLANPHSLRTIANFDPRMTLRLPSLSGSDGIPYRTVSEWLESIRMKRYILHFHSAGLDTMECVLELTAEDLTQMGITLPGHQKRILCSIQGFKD

[15] = target: T6, Ephrin type-A receptor 1 (Homo sapiens); conditions: at 10 µM
[16] = target: Ephrin type-A receptor 2 (Homo sapiens) (UniProt P29317); conditions: at 1 µM
[17] = target: Ephrin type-A receptor 2 (Homo sapiens) (UniProt P29317); conditions: at 10 µM
[18] = target: T7, Ephrin type-A receptor 3 (Homo sapiens) (UniProt P29320); conditions: at 1 µM
T7 sequence (whole entry): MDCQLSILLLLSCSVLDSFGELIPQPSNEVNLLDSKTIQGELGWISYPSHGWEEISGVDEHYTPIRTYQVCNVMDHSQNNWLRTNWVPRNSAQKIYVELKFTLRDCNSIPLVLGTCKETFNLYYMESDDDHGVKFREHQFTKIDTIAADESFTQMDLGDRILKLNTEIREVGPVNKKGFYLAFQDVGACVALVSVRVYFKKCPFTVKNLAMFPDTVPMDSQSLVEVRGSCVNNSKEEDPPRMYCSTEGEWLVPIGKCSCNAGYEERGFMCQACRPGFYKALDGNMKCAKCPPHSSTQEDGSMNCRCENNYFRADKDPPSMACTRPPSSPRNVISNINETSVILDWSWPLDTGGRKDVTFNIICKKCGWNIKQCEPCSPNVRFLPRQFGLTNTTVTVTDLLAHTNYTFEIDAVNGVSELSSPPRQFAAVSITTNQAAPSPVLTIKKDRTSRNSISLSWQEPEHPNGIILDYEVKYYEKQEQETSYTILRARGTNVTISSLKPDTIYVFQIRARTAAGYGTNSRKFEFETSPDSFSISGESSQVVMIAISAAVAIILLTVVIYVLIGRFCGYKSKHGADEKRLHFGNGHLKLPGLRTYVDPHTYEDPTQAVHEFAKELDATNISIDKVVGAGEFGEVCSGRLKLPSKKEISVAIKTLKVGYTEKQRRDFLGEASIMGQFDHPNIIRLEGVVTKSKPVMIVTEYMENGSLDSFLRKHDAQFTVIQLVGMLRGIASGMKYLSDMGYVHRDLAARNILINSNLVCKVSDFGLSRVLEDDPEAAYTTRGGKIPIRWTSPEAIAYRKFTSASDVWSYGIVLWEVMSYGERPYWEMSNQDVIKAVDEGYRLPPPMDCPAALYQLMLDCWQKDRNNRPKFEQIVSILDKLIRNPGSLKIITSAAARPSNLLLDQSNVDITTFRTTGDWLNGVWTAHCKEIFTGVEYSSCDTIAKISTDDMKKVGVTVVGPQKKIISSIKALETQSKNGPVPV

Death-associated protein kinase 1 (Homo sapiens), sequence (P53355 whole entry, looked up): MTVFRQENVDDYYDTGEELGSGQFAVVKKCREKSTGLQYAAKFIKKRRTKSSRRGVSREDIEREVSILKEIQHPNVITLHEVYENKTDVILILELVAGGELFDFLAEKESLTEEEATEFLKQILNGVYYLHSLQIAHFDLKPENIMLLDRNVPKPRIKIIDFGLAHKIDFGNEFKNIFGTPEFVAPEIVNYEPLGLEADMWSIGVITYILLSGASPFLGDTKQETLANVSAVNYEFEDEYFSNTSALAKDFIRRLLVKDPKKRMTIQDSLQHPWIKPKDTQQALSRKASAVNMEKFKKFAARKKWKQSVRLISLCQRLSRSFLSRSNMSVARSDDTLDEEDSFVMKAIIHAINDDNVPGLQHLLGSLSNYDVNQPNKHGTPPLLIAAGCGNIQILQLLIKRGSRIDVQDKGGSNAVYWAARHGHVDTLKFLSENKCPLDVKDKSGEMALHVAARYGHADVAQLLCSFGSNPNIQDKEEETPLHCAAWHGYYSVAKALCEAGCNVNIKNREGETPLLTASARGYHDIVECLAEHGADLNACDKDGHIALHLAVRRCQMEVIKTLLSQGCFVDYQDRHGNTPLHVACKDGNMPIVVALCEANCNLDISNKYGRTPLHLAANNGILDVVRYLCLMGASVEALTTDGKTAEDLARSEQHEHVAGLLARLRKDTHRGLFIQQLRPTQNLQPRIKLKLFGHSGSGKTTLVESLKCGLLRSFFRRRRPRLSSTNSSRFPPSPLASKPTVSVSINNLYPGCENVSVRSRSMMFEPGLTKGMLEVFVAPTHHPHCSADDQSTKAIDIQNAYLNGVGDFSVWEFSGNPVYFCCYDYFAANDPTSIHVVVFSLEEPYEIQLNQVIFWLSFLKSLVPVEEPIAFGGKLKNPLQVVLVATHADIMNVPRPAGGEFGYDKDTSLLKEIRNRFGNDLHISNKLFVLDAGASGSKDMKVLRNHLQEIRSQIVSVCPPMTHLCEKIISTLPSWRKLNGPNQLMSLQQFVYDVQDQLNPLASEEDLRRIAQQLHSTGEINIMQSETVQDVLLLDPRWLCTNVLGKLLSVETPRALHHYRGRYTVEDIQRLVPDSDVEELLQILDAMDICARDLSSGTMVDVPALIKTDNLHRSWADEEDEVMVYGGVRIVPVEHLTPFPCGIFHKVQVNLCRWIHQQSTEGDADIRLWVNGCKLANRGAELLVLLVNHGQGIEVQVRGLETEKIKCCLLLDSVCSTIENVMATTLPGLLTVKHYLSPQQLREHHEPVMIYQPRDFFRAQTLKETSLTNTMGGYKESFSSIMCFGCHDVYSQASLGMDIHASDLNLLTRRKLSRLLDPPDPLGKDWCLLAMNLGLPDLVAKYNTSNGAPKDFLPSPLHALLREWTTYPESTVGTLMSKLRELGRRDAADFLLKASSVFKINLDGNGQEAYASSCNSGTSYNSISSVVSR
Death-associated protein kinase 2 (Homo sapiens), sequence (Q9UIK4 whole entry, looked up): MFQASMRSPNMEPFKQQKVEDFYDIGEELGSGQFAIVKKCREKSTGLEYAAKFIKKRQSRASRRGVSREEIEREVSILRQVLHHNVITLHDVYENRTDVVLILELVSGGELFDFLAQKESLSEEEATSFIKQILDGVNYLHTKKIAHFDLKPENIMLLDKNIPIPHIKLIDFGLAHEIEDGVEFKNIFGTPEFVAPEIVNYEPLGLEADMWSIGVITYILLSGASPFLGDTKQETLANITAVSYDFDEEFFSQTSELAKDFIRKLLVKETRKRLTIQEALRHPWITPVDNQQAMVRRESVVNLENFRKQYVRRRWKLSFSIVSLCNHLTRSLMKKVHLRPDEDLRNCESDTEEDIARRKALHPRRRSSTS
Ephrin type-A receptor 2 (Homo sapiens), sequence (P29317 whole entry): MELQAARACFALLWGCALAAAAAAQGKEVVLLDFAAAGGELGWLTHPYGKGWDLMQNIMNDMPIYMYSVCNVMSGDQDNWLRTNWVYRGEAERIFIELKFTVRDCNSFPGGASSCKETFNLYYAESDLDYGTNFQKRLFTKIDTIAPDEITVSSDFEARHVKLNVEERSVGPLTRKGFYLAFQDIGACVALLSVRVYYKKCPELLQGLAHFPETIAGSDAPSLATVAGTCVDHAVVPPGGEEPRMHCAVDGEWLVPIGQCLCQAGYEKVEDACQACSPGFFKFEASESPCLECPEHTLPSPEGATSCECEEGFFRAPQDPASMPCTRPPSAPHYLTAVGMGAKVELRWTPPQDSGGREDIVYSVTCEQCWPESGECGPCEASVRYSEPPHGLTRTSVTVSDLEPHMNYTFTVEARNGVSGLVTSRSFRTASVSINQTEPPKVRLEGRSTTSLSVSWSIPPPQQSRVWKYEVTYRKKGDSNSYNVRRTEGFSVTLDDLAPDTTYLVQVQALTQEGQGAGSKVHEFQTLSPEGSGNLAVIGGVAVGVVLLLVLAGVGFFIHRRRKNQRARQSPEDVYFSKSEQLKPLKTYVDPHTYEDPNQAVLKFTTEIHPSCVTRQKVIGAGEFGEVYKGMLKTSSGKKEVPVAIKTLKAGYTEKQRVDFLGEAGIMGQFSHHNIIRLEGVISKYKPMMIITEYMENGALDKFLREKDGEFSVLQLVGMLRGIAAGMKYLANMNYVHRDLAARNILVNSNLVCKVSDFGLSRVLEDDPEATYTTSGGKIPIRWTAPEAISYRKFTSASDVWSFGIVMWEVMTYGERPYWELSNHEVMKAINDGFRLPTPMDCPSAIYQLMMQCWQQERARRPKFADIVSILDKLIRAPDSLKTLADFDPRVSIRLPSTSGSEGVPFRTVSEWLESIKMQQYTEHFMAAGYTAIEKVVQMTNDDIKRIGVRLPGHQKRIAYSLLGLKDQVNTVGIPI

| SMILES | residual activity [1] | residual activity [2] | residual activity [3] | residual activity [4] | residual activity [5] | residual activity [6] | residual activity [7] | residual activity [8] | residual activity [9] | residual activity [10] | residual activity [11] | residual activity [12] | residual activity [13] | residual activity [14] | residual activity [15] | residual activity [16] | residual activity [17] | residual activity [18] |
| --- | --- | --- | --- | --- | --- | --- | --- | --- | --- | --- | --- | --- | --- | --- | --- | --- | --- | --- |
| Nc1cccc(-c2cc3c(Oc4cccc(O)c4)ncnc3[nH]2)c1 | 101% | 102% | 91% | 104% | 78% | 23% | 4% | 98% | 84% | 82% | 32% | 89% | 62% | 2% | -1% | 30% | 2% | 4% |
| N#C/C(=C(\N)Sc1ccc(N)cc1)c1ccccc1C(F)(F)F | 78% | 98% | 103% | 102% | 99% | 91% | 108% | 95% | 85% | 96% | 118% | 105% | 95% | 94% | 82% | 98% | 111% | 96% |
| O=C1Nc2ccccc2/C1=C1/Nc2ccccc2/C1=N\OCCC(O)CO (configuration not stated) | 43% | 49% | 12% | 99% | 35% | 76% | 46% | 115% | 69% | 5% | 3% | 70% | 52% | 43% | 42% | 54% | 14% | 41% |
| O=C1NC(=O)c2cc(Nc3ccc(F)cc3)c(Nc3ccc(F)cc3)cc21 | 76% | 77% | 84% | 76% | 89% | 92% | 51% | 125% | 129% | 105% | 64% | 105% | 101% | 69% | 52% | 100% | 80% | 104% |
